Results taken from PubChem BioAssay AID504782 (NMMLSC, 2011).
Some of the results follow.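 The calls were made as follows: active = inhibition of aptamer binding above 40%, about triple the noise seen with nonglowing compounds, on plates passing quality control; inactive = the rest.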

What follows are compounds tested against Beta-adrenergic receptor kinase 1 (Homo sapiens) (UniProt P25098) (assay: RNA aptamer-GRK2 binding blockers – biochemical, cherry pick 2, bead flow cytometry, confirmation (AID 504782;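 also: negative values mostly come from compounds that fluoresce themselves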)). Conditions: bead-bound GRK2, FAM-aptamer displacement; at 10 µM, active compounds read high.
Beta-adrenergic receptor kinase 1 (Homo sapiens), sequence (P25098 whole entry, looked up): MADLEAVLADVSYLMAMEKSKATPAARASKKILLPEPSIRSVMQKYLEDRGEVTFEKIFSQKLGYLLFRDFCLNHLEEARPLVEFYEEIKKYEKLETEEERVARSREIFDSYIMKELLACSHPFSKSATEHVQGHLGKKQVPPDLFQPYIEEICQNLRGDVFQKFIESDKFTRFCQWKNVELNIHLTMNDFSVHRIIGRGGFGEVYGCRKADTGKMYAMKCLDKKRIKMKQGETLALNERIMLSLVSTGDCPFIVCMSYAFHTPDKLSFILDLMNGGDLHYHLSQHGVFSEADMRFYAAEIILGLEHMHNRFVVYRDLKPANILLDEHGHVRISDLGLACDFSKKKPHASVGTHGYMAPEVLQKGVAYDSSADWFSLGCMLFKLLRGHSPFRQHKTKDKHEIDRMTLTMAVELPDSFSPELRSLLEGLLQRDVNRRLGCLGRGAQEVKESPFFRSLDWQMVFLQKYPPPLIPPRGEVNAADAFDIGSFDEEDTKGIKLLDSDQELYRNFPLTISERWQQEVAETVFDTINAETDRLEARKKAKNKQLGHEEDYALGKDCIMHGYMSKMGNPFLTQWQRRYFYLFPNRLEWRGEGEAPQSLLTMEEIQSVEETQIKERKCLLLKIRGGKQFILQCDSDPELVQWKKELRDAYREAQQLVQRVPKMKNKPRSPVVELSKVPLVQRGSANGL

Inhibition of aptamer binding, inactive:
COc1ccc(Cl)cc1NC(=O)CCS(=O)(=O)c1cc2c(cc1C)NC(=O)CO2 -12.2%
CN=C(Nc1cccc(S(=O)(=O)N2CCOCC2)c1)c1ccccc1 -13.4%
COc1cc([N+](=O)[O-])cc([N+](=O)[O-])c1NC(=O)N1CCOCC1 8.51%
O=C(NCCCN1CCCCCC1)c1ccc(N2CCCC2=O)cc1 -112%
CC1CCN(C(=S)NC2CC3CCC2C3)CC1 (centres undefined) -12.2%
NC(=O)[C@H]1CC2(CC(c3cccc(NC(=O)[C@H]4CCC(=O)N4)c3)=NO2)CN1C(=O)c1ccccc1C(=O)c1ccccc1 (some centres undefined) -25.8%
CCC(C)(C(=O)NC1CCCCC1)N(C)C(=O)c1ccc2c(c1)OCO2 (centres undefined) -12.4%
CCN1CCN(C(=O)N[C@@H](C(=O)N[C@@H]2C(=O)N3C(C(=O)O)=C(CSc4nnnn4C)CS[C@H]23)c2ccc(O)cc2)C(=O)C1=O -21.6%
CC1Sc2ccc(S(=O)(=O)CCC(=O)NCc3ccccc3Cl)cc2NC1=O (centres undefined) 2.07%
CCc1nn(CCCN2CCN(c3cccc(Cl)c3)CC2)c(=O)n1CCOc1ccccc1 4.83%
COCCn1c(N)c(NCc2ccccc2)c(=O)[nH]c1=O -165%
O=[N+]([O-])c1ccccc1S(=O)(=O)Nc1cccc2cccnc12 7.36%
CCOc1ccc(OCC)c(NC(=O)CCS(=O)(=O)c2ccc(C)cc2)c1 -1.15%
CCOCCc1c(O)nc(SCC(=O)NCc2ccco2)[nH]c1=O -20.9%
